Measurements reported in PubChem BioAssay (NCI).
This is part of a sample that, as a whole, favours compounds with a hit. Of some 79,000 tested, about 15% had one in any assay. Values without a mark were called inactive. Activity calls are given as the source filed them. No stated cut-off is given here; in the data, active means growth inhibition above about 70%; inactive means the rest.

Key:
[1] = NCI Yeast Anticancer Drug Screen. Data for the mec2-1 strain (AID 157); conditions: S. cerevisiae mec2-1 strain, active compounds read high
How it was run: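 Compounds were applied to mec2-1 yeast cells. Their growth was then compared with that of vehicle-treated cultures to give growth inhibition.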

[2] = NCI Yeast Anticancer Drug Screen. Data for the rad14 strain (AID 159);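 further: 0% = growth of vehicle-treated control cultures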; conditions: S. cerevisiae rad14 strain growth inhibition, active compounds read high
How it was run: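 Yeast cells carrying a defined DNA-repair defect were exposed to compounds, and growth inhibition was calculated relative to vehicle-treated control cultures.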

[3] = NCI Yeast Anticancer Drug Screen. Data for the sgs1 mgt1 strain (AID 161);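 further: 0% = growth of cultures given vehicle only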; conditions: S. cerevisiae sgs1 mgt1 strain, active compounds read high
How it was run: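 This yeast growth screen uses a strain with defined DNA-repair lesions; compound-treated growth is compared with vehicle-treated growth.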

[4] = NCI Yeast Anticancer Drug Screen. Data for the CLN2oe strain (AID 163);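 further: 0% = growth of vehicle-only control cultures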; conditions: S. cerevisiae CLN2oe strain, active compounds read high
How it was run: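 Cells of an engineered yeast line with disturbed cell-cycle regulation are treated with compound. Inhibition of growth is then calculated relative to the vehicle-treated reference.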

[5] = NCI Yeast Anticancer Drug Screen. Data for the cln2 rad14 strain (AID 165);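 further: 0% = growth equal to vehicle treated cultures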; conditions: S. cerevisiae cln2 rad14 strain, active compounds read high
How it was run: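 Strain: cln2 rad14 yeast, altered in cell cycle control and DNA damage repair. Read-out: growth inhibition vs vehicle.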

[6] = NCI Yeast Anticancer Drug Screen. Data for the bub3 strain (AID 167); conditions: S. cerevisiae bub3 mutant strain, active compounds read high
How it was run: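 Compounds were applied to a genetically altered yeast strain carrying a cell-cycle control defect. Growth inhibition was scored against vehicle-treated controls.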

[7] = NCI Yeast Anticancer Drug Screen. Data for the wt2 strain (AID 169);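 further: 0% = growth of vehicle-treated yeast cultures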; conditions: S. cerevisiae wt2 strain growth inhibition, active compounds read high
How it was run: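 Growth of compound-treated yeast is measured and expressed as inhibition relative to vehicle-only controls.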

[8] = NCI Yeast Anticancer Drug Screen. Data for the mlh1 strain (AID 171);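 further: 0% = growth of vehicle-treated control cultures of the same strain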; conditions: S. cerevisiae mlh1 strain growth inhibition, active compounds read high
How it was run: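 Test agents were incubated with yeast bearing a defined DNA damage repair or cell cycle control alteration; values are growth inhibition normalised to vehicle-treated cultures.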

[9] = NCI Yeast Anticancer Drug Screen. Data for the sgs1 strain (AID 173);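 further: 0% = growth of vehicle-only control cultures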; conditions: S. cerevisiae sgs1 mutant, active compounds read high
How it was run: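 Strain with an altered DNA repair or cell cycle pathway exposed to compound. Growth then measured. Value = inhibition versus vehicle control.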

[10] = NCI Yeast Anticancer Drug Screen. Data for the mlh1 rad18 strain (AID 175); conditions: S. cerevisiae mlh1 rad18 strain growth inhibition, active compounds read high
How it was run: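 A repair-deficient yeast strain is exposed to test compound, and growth is scored relative to vehicle-treated controls.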

[11] = NCI Yeast Anticancer Drug Screen. Data for the rad18 strain (AID 177); conditions: S. cerevisiae rad18 mutant growth inhibition, active compounds read high
How it was run: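 DNA-repair-defective yeast; compound treatment; growth inhibition scored against vehicle.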

[12] = NCI Yeast Anticancer Drug Screen. Data for the rad52 strain (AID 147);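 further: 0% = growth of vehicle-treated control cultures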; conditions: S. cerevisiae rad52 mutant growth inhibition, active compounds read high
How it was run: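 Growth of repair-deficient yeast cells was compared between compound-treated and vehicle-treated cultures to give percent inhibition.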

[13] = NCI Yeast Anticancer Drug Screen. Data for the wt1 strain (AID 149);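 further: 0% = growth of vehicle-treated wt1 cultures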; conditions: S. cerevisiae wt1 strain (SPY 50644) growth inhibition, active compounds read high
How it was run: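 Yeast wt1 strain exposed to compounds; growth inhibition measured relative to vehicle-treated controls.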

[14] = NCI Yeast Anticancer Drug Screen. Data for the rad50EPP+ strain (AID 151);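 further: 0% = growth of vehicle-treated control cultures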; conditions: S. cerevisiae rad50 mutant strain, active compounds read high
How it was run: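 Measured: growth inhibition of rad50EPP+ yeast. Reference: vehicle-treated controls. Screen uses strains with defined genetic alterations in DNA damage repair or cell cycle control.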

[15] = NCI Yeast Anticancer Drug Screen. Data for the mgt1 strain (AID 153); conditions: S. cerevisiae mgt1 mutant growth inhibition, active compounds read high
How it was run: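 Compounds were applied to mgt1 mutant yeast, and growth was then compared against vehicle-treated control cultures to give percent inhibition.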

[16] = NCI Yeast Anticancer Drug Screen. Data for the rad50 strain (AID 155);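 further: 0% = growth of vehicle-only cultures of the same strain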; conditions: S. cerevisiae rad50 strain growth inhibition, active compounds read high
How it was run: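 Yeast carrying a defined DNA repair defect were exposed to test compounds, and growth was compared with vehicle-treated controls to give percent inhibition.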

[17] = at 5.0 µM (retest, dose inferred, filed as 0.5)
[18] = at 50.0 µM (retest, dose inferred, filed as 5.0)

For `O=C1c2ccccc2C(=O)c2c(O)c(NCCNCCO)cc(O)c21`, the growth inhibition [1, 17] was 23%, the growth inhibition ([1]; at 11.0 µM) was 11% and the growth inhibition ([1]; at 33.0 µM) was 84% (active). The growth inhibition [1, 18] was 96% (active), the growth inhibition ([1]; at 50.0 µM) was 87.2% (active) and the growth inhibition ([1]; at 100.0 µM) was 86% (active). The growth inhibition ([2]; at 1.2 µM) was -5%, the growth inhibition ([2]; at 3.7 µM) was -2% and the growth inhibition ([2]; at 11.0 µM) was 40%. The growth inhibition ([2]; at 33.0 µM) was 95% (active), the growth inhibition ([2]; at 100.0 µM) was 95% (active) and the growth inhibition [3, 17] was 35%. For the same compound, the growth inhibition [3, 18] was 97% (active), the growth inhibition ([3]; at 50.0 µM) was 85.2% (active) and the growth inhibition ([4]; at 1.2 µM) was 21%. For the same compound, the growth inhibition ([4]; at 3.7 µM) was 33%, the growth inhibition ([4]; at 11.0 µM) was 29% and the growth inhibition ([4]; at 33.0 µM) was 82% (active). The growth inhibition ([4]; at 100.0 µM) was 93% (active), the growth inhibition [5, 17] was 11% and the growth inhibition [5, 18] was 57%. The growth inhibition ([5]; at 50.0 µM) was 65.5%, the growth inhibition ([6]; at 1.2 µM) was 13% and the growth inhibition ([6]; at 3.7 µM) was 21%. For the same compound, the growth inhibition [6, 17] was 39%, the growth inhibition ([6]; at 11.0 µM) was 45% and the growth inhibition ([6]; at 33.0 µM) was 90% (active). The growth inhibition [6, 18] was 97% (active), the growth inhibition ([6]; at 50.0 µM) was 70.7% (active) and the growth inhibition ([6]; at 100.0 µM) was 91% (active). The growth inhibition ([7]; at 1.2 µM) was -16%, the growth inhibition ([7]; at 3.7 µM) was -4% and the growth inhibition ([7]; at 11.0 µM) was 73% (active). For the same compound, the growth inhibition ([7]; at 33.0 µM) was 81% (active), the growth inhibition ([7]; at 100.0 µM) was 93% (active) and the growth inhibition ([8]; at 1.2 µM) was -23%. For the same compound, the growth inhibition ([8]; at 3.7 µM) was -13%, the growth inhibition ([8]; at 11.0 µM) was 44% and the growth inhibition ([8]; at 33.0 µM) was 91% (active). For the same compound, the growth inhibition ([8]; at 100.0 µM) was 94% (active), the growth inhibition ([9]; at 1.2 µM) was -4% and the growth inhibition ([9]; at 3.7 µM) was 12%. The growth inhibition ([9]; at 11.0 µM) was 48%, the growth inhibition ([9]; at 33.0 µM) was 93% (active) and the growth inhibition ([9]; at 100.0 µM) was 94% (active). The growth inhibition [10, 17] was 58%, the growth inhibition [10, 18] was 95% (active) and the growth inhibition ([10]; at 50.0 µM) was 90.3% (active). The growth inhibition ([11]; at 1.2 µM) was -13%, the growth inhibition ([11]; at 3.7 µM) was -3% and the growth inhibition ([11]; at 11.0 µM) was 20%. The growth inhibition ([11]; at 33.0 µM) was 89% (active) and the growth inhibition ([11]; at 100.0 µM) was 94% (active).
In the case of `CC(CN(C)C)C(=O)/C=C/c1ccc(Cl)c(Cl)c1` (stereo unspecified), the growth inhibition ([12]; at 1.2 µM) is reported as 7%, the growth inhibition ([12]; at 3.7 µM) is reported as 15% and the growth inhibition ([12]; at 11.0 µM) is reported as 29%. For the same compound, the growth inhibition ([12]; at 33.0 µM) was 73% (active), the growth inhibition ([12]; at 100.0 µM) was 95% (active) and the growth inhibition ([13]; at 1.2 µM) was 4%. The growth inhibition ([13]; at 3.7 µM) was 6%, the growth inhibition ([13]; at 11.0 µM) was 9% and the growth inhibition ([13]; at 33.0 µM) was 24%. The growth inhibition ([13]; at 100.0 µM) was 85% (active), the growth inhibition ([14]; at 1.2 µM) was 2% and the growth inhibition ([14]; at 3.7 µM) was 10%. For the same compound, the growth inhibition ([14]; at 11.0 µM) was 27%, the growth inhibition ([14]; at 33.0 µM) was 61% and the growth inhibition ([14]; at 100.0 µM) was 89% (active). For the same compound, the growth inhibition ([15]; at 1.2 µM) was 4%, the growth inhibition ([15]; at 3.7 µM) was 3% and the growth inhibition ([15]; at 11.0 µM) was 13%. The growth inhibition ([15]; at 33.0 µM) was 83% (active), the growth inhibition ([15]; at 100.0 µM) was 98% (active) and the growth inhibition ([16]; at 1.2 µM) was 0%. The growth inhibition ([16]; at 3.7 µM) was -3%, the growth inhibition [16, 17] was -9% and the growth inhibition ([16]; at 11.0 µM) was 20%. For the same compound, the growth inhibition ([16]; at 33.0 µM) was 66%, the growth inhibition [16, 18] was 3% and the growth inhibition ([16]; at 50.0 µM) was 99.2% (active). For the same compound, the growth inhibition ([16]; at 100.0 µM) was 95% (active), the growth inhibition ([1]; at 1.2 µM) was 4% and the growth inhibition ([1]; at 3.7 µM) was 5%. It also gave a growth inhibition [1, 17] of 4%, a growth inhibition ([1]; at 11.0 µM) of 14% and a growth inhibition ([1]; at 33.0 µM) of 48%. For the same compound, the growth inhibition [1, 18] was -10%, the growth inhibition ([1]; at 50.0 µM) was 99.4% (active) and the growth inhibition ([1]; at 100.0 µM) was 97% (active). The growth inhibition ([2]; at 1.2 µM) was 6%, the growth inhibition ([2]; at 3.7 µM) was 9% and the growth inhibition ([2]; at 11.0 µM) was 22%. For the same compound, the growth inhibition ([2]; at 33.0 µM) was 50%, the growth inhibition ([2]; at 100.0 µM) was 96% (active) and the growth inhibition [3, 17] was -4%. For the same compound, the growth inhibition [3, 18] was 8%, the growth inhibition ([3]; at 50.0 µM) was 99.6% (active) and the growth inhibition ([4]; at 1.2 µM) was 3%. For the same compound, the growth inhibition ([4]; at 3.7 µM) was 5%, the growth inhibition ([4]; at 11.0 µM) was 10% and the growth inhibition ([4]; at 33.0 µM) was 29%. For the same compound, the growth inhibition ([4]; at 100.0 µM) was 74% (active), the growth inhibition [5, 17] was -3% and the growth inhibition [5, 18] was -7%. For the same compound, the growth inhibition ([5]; at 50.0 µM) was 97% (active), the growth inhibition ([6]; at 1.2 µM) was 3% and the growth inhibition ([6]; at 3.7 µM) was 5%. It also gave a growth inhibition [6, 17] of -16%, a growth inhibition ([6]; at 11.0 µM) of 16% and a growth inhibition ([6]; at 33.0 µM) of 69%. The growth inhibition [6, 18] was 82% (active), the growth inhibition ([6]; at 50.0 µM) was 99.2% (active) and the growth inhibition ([6]; at 100.0 µM) was 97% (active). For the same compound, the growth inhibition ([7]; at 1.2 µM) was 2%, the growth inhibition ([7]; at 3.7 µM) was 6% and the growth inhibition ([7]; at 11.0 µM) was 14%. The growth inhibition ([7]; at 33.0 µM) was 70% (active), the growth inhibition ([7]; at 100.0 µM) was 98% (active) and the growth inhibition ([8]; at 1.2 µM) was 4%. The growth inhibition ([8]; at 3.7 µM) was 6%, the growth inhibition ([8]; at 11.0 µM) was 15% and the growth inhibition ([8]; at 33.0 µM) was 74% (active). The growth inhibition ([8]; at 100.0 µM) was 98% (active), the growth inhibition ([9]; at 1.2 µM) was 4% and the growth inhibition ([9]; at 3.7 µM) was 9%. For the same compound, the growth inhibition ([9]; at 11.0 µM) was 25%, the growth inhibition ([9]; at 33.0 µM) was 84% (active) and the growth inhibition ([9]; at 100.0 µM) was 98% (active). For the same compound, the growth inhibition [10, 17] was -7%, the growth inhibition [10, 18] was -21% and the growth inhibition ([10]; at 50.0 µM) was 99.2% (active). It also gave a growth inhibition ([11]; at 1.2 µM) of 5%, a growth inhibition ([11]; at 3.7 µM) of 15% and a growth inhibition ([11]; at 11.0 µM) of 40%. For the same compound, the growth inhibition ([11]; at 33.0 µM) was 84% (active) and the growth inhibition ([11]; at 100.0 µM) was 97% (active).
